The subject of this assay is HCoV-229E. The arrangement: species or system Huh-7; HTS, protection from HCoV-229E induced cell death, luminescent cell viability (CellCounting-Lite 2.0), inhibition rate. As to conditions: 24 h post infection, 1 h compound pre-incubation, 10 µM, inhibitor.

The structures appear in SMILES notation. Where two headings read alike, the source gives them in different places. Hit rate of the full screen: of about 3,300 compounds, about 95 (3%) showed an effect of 50% or more. Only a selection was taken, and strong results are over-represented in it overall.

With `C/C=C(/C)C(=O)O[C@@H]1c2c(ccc3ccc(=O)oc23)OC(C)(C)[C@@H]1OC(C)=O` [Pteryxin], the “229E Inhibition rate” value is given as 4.8%.
On the same count and under the same terms, the figure for `O=c1ccc2cc(O)c(O)cc2o1` [Esculetin] is 35.1%.
For `COc1ccc2c3c1O[C@H]1C[C@@H](O)CC[C@]31CCN(C)C2` [Lycoramine], the “229E Inhibition rate” value is reported as 33.8%.
Still for that read-out and setting: with `CC(=O)OC/C1=C\[C@H]2[C@@H](OC(=O)/C=C/c3ccccc3)[C@@H](C)C[C@]2(OC(C)=O)C(=O)/C(C)=C/[C@@H]2[C@H](CC1)C2(C)C` [Euphorbia factor L7a] the figure was 90.9%; with `CCCCCCCCC[C@H](O)CC(=O)CCc1ccc(O)c(OC)c1` [10-Gingerol], 32.3%; with `COc1cc(CNC(=O)CCCCCCCC(C)C)ccc1O` [Homodihydrocapsaicin I], 33%.
On the same count and under the same terms, with `c1cc2c(cc1O[C@H]1OC[C@H]3[C@@H]1CO[C@@H]3c1ccc3c(c1)OCO3)OCO2` [Sesamolin] the figure was 62.2%; with `CC(C)=CCc1c2ccoc2c(O)c2oc(=O)ccc12` [Alloimperatorin], 0%; with `CC1(C)Oc2cc3oc(-c4cc(O)cc(O[C@@H]5OC[C@@H](O)[C@H](O)[C@H]5O)c4)cc3cc2CC1O` (some centres unmarked) [Mulberroside C], 0%.
As to `C[C@H](CC[C@@H](O)C(C)(C)O)[C@H]1CC[C@@]2(C)[C@@H]3CC=C4[C@@H](CC[C@H](O[C@@H]5O[C@H](CO[C@@H]6O[C@H](CO)[C@@H](O)[C@H](O)[C@H]6O)[C@@H](O)[C@H](O)[C@H]5O)C4(C)C)[C@]3(C)[C@H](O)C[C@]12C` [Mogroside II-A2], the “229E Inhibition rate” value was found to be 10%.
On the same count and under the same terms, the figure for `C=C(C)[C@@H]1CC[C@]2(C)CC[C@]3(C)[C@H](CC[C@@H]4[C@@]5(C)CCC(=O)C(C)(C)[C@@H]5CC[C@]43C)[C@@H]12` [Lupenone] is 9.9%; for `C[C@H]1CC[C@@]2(OC1)O[C@H]1C[C@H]3[C@@H]4CC=C5C[C@@H](O[C@@H]6O[C@H](CO)[C@@H](O)[C@H](O[C@@H]7OC[C@@H](O)[C@H](O)[C@H]7O)[C@H]6O[C@@H]6O[C@@H](C)[C@H](O)[C@@H](O)[C@H]6O)CC[C@]5(C)[C@H]4CC[C@]3(C)[C@H]1[C@@H]2C` [Liriope muscari baily saponins C] it is 31%; for `CO[C@@H]1[C@H](O)[C@@H](CO)O[C@H]1n1ccc(=O)[nH]c1=O` [2′-O-Methyluridine] it is 20.9%.
Still for that read-out and setting: with `COc1ccc(C2COc3cc(O[C@@H]4O[C@H](CO)[C@@H](O)[C@H](O)[C@H]4O)ccc3C2)c(O)c1OC` (some centres unmarked) [Isomucronulatol 7-O-glucoside] the figure was 13%; with `C[C@H](O)[C@H](O)C1=Nc2c(nc(N)[nH]c2=O)NC1` [7,8-Dihydro-L-biopterin], 24.5%.
Turning to `CCCCC[C@H](O)CC(=O)CCc1ccc(O)c(OC)c1` [[6]-Gingerol], the “229E Inhibition rate” value amounted to 52.8%.
In the case of `C=C(C)[C@H](CC=C(C)C)Cc1c(O)cc(OC)c2c1O[C@H](c1ccc(O)cc1OC)CC2=O` [(2S)-2'-Methoxykurarinone], the “229E Inhibition rate” value is given as 62.1%.
In the case of `O=c1cc(-c2ccc(O)cc2)oc2cc(O)cc(O)c12` [Apigenin], the “229E Inhibition rate” value was determined as 55.5%.
On to `CC(=O)c1ccc(O)c(O)c1` [3',4'-Dihydroxyacetophenone], for which the “229E Inhibition rate” value turned out to be 12.4%.
On to `O=C(/C=C/c1ccc(O[C@@H]2O[C@H](CO)[C@@H](O)[C@H](O)[C@H]2O)cc1)c1ccc(O)cc1O` [Isoliquiritin], for which the “229E Inhibition rate” value was determined as 27.7%.
The same measure, in the same setting: the figure for `COc1ccc(-c2cc(=O)c3c(O)cc(O)cc3o2)cc1-c1c(O)cc(O)c2c(=O)cc(-c3ccc(O)cc3)oc12` [Bilobetin] is 22.4%; for `O=C(O)C(O)Cc1ccccc1` (racemic) [DL-3-Phenyllactic acid] it is 22.4%; for `COc1ccc(C(=O)O)cc1O` [Isovanillic acid] it is 0%.
Take `CC(=O)OC/C1=C/C[C@H]2[C@@H](/C=C(\C)C(=O)[C@@]3(OC(C)=O)C[C@H](C)[C@H](OC(=O)c4ccccc4)[C@@H]3[C@H]1OC(C)=O)C2(C)C` [Euphorbia factor L7b]: the “229E Inhibition rate” value came out at 41.1%.
Same read-out and setting: with `C[C@H](CCC(=O)O)[C@H]1CC[C@H]2[C@@H]3C(=O)C[C@@H]4C[C@H](O)CC[C@]4(C)[C@H]3CC[C@]12C` [7-Ketolithocholic acid] the figure was 20.5%; with `O=c1cc(-c2ccccc2)c2c(O)cc(O)cc2o1` [LC3-mHTT-IN-AN2], 50.8%.
`CCCCCC(C)C(=O)O` (centres unmarked) [2-Methylheptanoic acid]: the “229E Inhibition rate” value was determined as 47.5%.
`COc1cc(/C=C/C(=O)NCC(O)c2ccc(O)cc2)ccc1O` (centres unmarked) [N-Feruloyloctopamine]: the “229E Inhibition rate” value is reported as 7.9%.
The same measure, in the same setting: with `O=C(/C=C/c1ccc(O)c(O)c1)O[C@@H]1CC(C(=O)O)=C[C@@H](O)[C@H]1O` [5-O-Caffeoylshikimic acid] the figure was 12%.
With `Cc1ncc(CO)c(C(=O)O)c1O` [4-Pyridoxic acid], the “229E Inhibition rate” value was found to be 22.7%.
On the same count and under the same terms, with `CCCCCCCCCCCCCCCCC(=O)OC` [Methyl heptadecanoate] the figure was 20.9%; with `O=C(/C=C/c1ccc(O)cc1)c1ccc(O[C@@H]2O[C@H](CO)[C@@H](O)[C@H](O)[C@H]2O)cc1O` [Neoisoliquiritin], 24.9%.
As to `COc1ccc(-c2oc3c(CC=C(C)C)c(O)cc(O)c3c(=O)c2O)cc1` [Icaritin], the “229E Inhibition rate” value was 8.6%.
On to `CC1(C)CC[C@]2(C(=O)O[C@@H]3O[C@H](CO[C@@H]4O[C@H](CO)[C@@H](O)[C@H](O)[C@H]4O)[C@@H](O)[C@H](O)[C@H]3O)CC[C@]3(C)C(=CC[C@@H]4[C@@]5(C)CC[C@H](O[C@@H]6OC[C@H](O)[C@H](O)[C@H]6O)[C@@](C)(CO)[C@@H]5CC[C@]43C)[C@@H]2C1` [Asperosaponin VI], for which the “229E Inhibition rate” value came out at 56.6%.
Turning to `CC1(C)Oc2cc3oc(=O)ccc3cc2C[C@@H]1O` [Decursinol], the “229E Inhibition rate” value stood at 0%.
As to `CN1CCC=C(C(=O)O)C1` [Arecaidine], the “229E Inhibition rate” value (229E Inhibition rate, 24 h) stood at 7.9%.
Regarding `CC(=O)OC[C@H]1O[C@@H](O[C@@H]2[C@@H](O)[C@H](O[C@@H]3[C@H](O)C(C)(C)C[C@H]4C5=CC[C@@H]6[C@@]7(C)CC[C@H](O[C@@H]8O[C@H](C(=O)O)[C@@H](O)[C@H](O)[C@H]8O[C@@H]8O[C@H](CO)[C@H](O)[C@H](O)[C@H]8O[C@@H]8O[C@H](CO)[C@@H](O)[C@H](O)[C@H]8O)[C@](C)(CO)[C@@H]7CC[C@@]6(C)[C@]5(C)CC[C@@]34C)OC[C@@H]2O)[C@H](OC(C)=O)[C@@H](OC(C)=O)[C@@H]1OC(C)=O` [Soyasaponin Ab], the “229E Inhibition rate” value stood at 46.7%.
Turning to `Cc1cc(C(=O)O)ccc1O` [4-Hydroxy-3-methylbenzoic acid], the “229E Inhibition rate” value came out at 61.9%.
Consider `CCC/C=C1\OC(=O)C2=C1CC[C@H]1[C@H]3C=C4C(=O)O/C(=C\CCC)[C@@]4(CC3)[C@@H]21` [Levistolide A], for which the “229E Inhibition rate” value came to 60.4%.
As to `C[C@@H]1CC[C@]2(C(=O)O[C@@H]3O[C@H](CO)[C@@H](O)[C@H](O)[C@H]3O)CC[C@]3(C)C(=CC[C@@H]4[C@@]5(C)CC[C@H](O)[C@@](C)(CO)[C@@H]5CC[C@]43C)[C@@H]2[C@]1(C)O` [Pedunculoside], the “229E Inhibition rate” value was determined as 10.8%.
Take `C=C1C(=O)O[C@@H]2/C=C(\C)[C@@H](OC(C)=O)C/C=C(\COC(C)=O)C[C@@H](OC(=O)/C(C)=C/CO)[C@@H]12` [Eupalinolide A]: for the setting “229E Inhibition rate, 24 h”, the “229E Inhibition rate” value was found to be 35.1%.
In the case of `CC1=CC(=O)[C@@H]2C[C@H]1C2(C)C` [Verbenone], the “229E Inhibition rate” value amounted to 0%.
Turning to `O=C(O)Cc1ccccc1O` [2-Hydroxyphenylacetic acid], the “229E Inhibition rate” value is recorded as 12.4%.
`C=C1C[C@@]23CC[C@H]4[C@@](C)(CCC[C@@]4(C)C(=O)O)[C@@H]2CC[C@@H]1C3` [Kaurenoic acid]: the “229E Inhibition rate” value turned out to be 8.8%.
`C=C1[C@H]2C[C@H]2[C@]2(C)Cc3occ(C)c3[C@H](O)[C@@H]12` [Lindenenol]: the “229E Inhibition rate” value was 28.5%.
For the compound `C=C[C@](C)(O)CC[C@@H]1[C@@]2(C)CCCC(C)(C)[C@@H]2CC[C@@]1(C)O` [Sclareol], the “229E Inhibition rate” value is reported as 19.3%.
As to `Oc1ccc(C2COc3cc(O)ccc3C2)cc1` (racemic) [(±)-Equol], the “229E Inhibition rate” value was found to be 11%.
As to `Nc1ccccc1S(=O)(=O)O` [2-Aminobenzenesulfonic acid], the “229E Inhibition rate” value amounted to 0%.
Take `C[C@@H]1CC[C@]2(C(=O)O[C@@H]3O[C@H](CO)[C@@H](O)[C@H](O)[C@H]3O)CC[C@]3(C)C(=CC[C@@H]4[C@@]5(C)CC[C@H](O)[C@](C)(C(=O)O)[C@@H]5CC[C@]43C)[C@@H]2[C@]1(C)O` [Ilexsaponin A]: the “229E Inhibition rate” value was 58.5%.
As to `NCc1ccccc1O` [o-Hydroxybenzylamine], the “229E Inhibition rate” value was 9.2%.
`CC1(C)C=Cc2c(ccc3c2OC[C@@H](c2ccc(O)cc2O)C3)O1` [Glabridin]: the “229E Inhibition rate” value is given as 54.3%.
On to `O=C(/C=C/c1ccc(O)c(O)c1)O[C@H]1[C@H](O)C[C@](O)(C(=O)O)C[C@H]1O` [Cryptochlorogenic acid], for which the “229E Inhibition rate” value turned out to be 7.4%.
On to `Cc1ncc(C[n+]2csc(CCOP(=O)(O)O)c2C)c(N)n1` [Thiamine monophosphate (chloride) (dihydrate)], for which the “229E Inhibition rate” value was 12.1%.
In the case of `C=C1CC[C@H]2O[C@]2(C)CC[C@@H]2[C@@H]1CC2(C)C` [Caryophyllene oxide], the “229E Inhibition rate” value is 16.3%.
On to `COc1ccc(-c2cc(=O)c3c(O)cc(O)c(-c4cc(-c5cc(=O)c6c(O)cc(O)cc6o5)ccc4OC)c3o2)cc1` [Isoginkgetin], for which the “229E Inhibition rate” value came out at 6.1%.
With `COc1cc(C(=O)O)ccc1O` [Vanillic acid], the “229E Inhibition rate” value is 50%.
As for `CC(C)(O)CCc1c(O)cc(O)c2c(=O)c(O)c(-c3ccc(O)cc3)oc12` [Noricaritin], the “229E Inhibition rate” value is listed as 14.9%.
The same measure, in the same setting: with `COc1cc(-c2[o+]c3cc(O)cc(O)c3cc2O)cc(O)c1O` [Petunidin (chloride)] the figure was 13.2%; with `C[C@]12CC[C@@H]3c4ccc(O)cc4CC[C@H]3[C@@H]1CC[C@H]2O` [Alpha-Estradiol], 18.2%; with `CC(C)=CCC/C(C)=C/C=O` [Citral], 47.4%.
With `Oc1ccc([C@H]2COc3cc(O)ccc3C2)cc1` [(-)-(S)-Equol], the “229E Inhibition rate” value came to 8.5%.
In the case of `COc1ccc2cc3[n+](cc2c1OC)CCc1cc2c(cc1-3)OCO2` [Berberine (chloride hydrate)], where the note is “229E Inhibition rate, 24 h”, the “229E Inhibition rate” value was 34%.

Source of the values: article PMC12431657, “Discovery and mechanistic insights of dibenzoylmethane as a broad spectrum inhibitor of coronavirus” (PLOS Pathogens, 2025).
